# Measured values: ChEMBL document CHEMBL4513141, “CO-ADD screening of NIH (USA) - Clinical Collection” (2021)
# Potency and affinity values are given separately.
# Assays:
# [1] = system: Klebsiella pneumoniae; conditions: Concentration 20 uM; ASSAY_TEST Inhibition of Bacterial Growth; detection method Absorption (OD600); MEDIA CAMHB; plate type 384well; NBS; CORNING #3640; time 18 hr
# [2] = system: Candida albicans; conditions: 20 µM
# [3] = system: Cryptococcus neoformans; conditions: Concentration 20 uM; ASSAY_TEST Inhibition of Fungal Growth; detection method Resazurin; Absorption (OD600-OD570); plate type 384well; NBS; CORNING #3640
Compound,Inhibition [1],Inhibition [2],Inhibition [3]
CCOC(=O)C1=C(C)NC(C)=C(C(=O)OC)C1c1cccc(Cl)c1Cl (stereo unspecified) [FELODIPINE],7.48%,1.71%,-9.45%
Cc1[nH]cnc1CN1CCc2c(c3ccccc3n2C)C1=O.Cl [ALOSETRON HYDROCHLORIDE],15.86%,2.6%,-5.48%
CC[C@@]1(O)C(=O)OCc2c1cc1n(c2=O)Cc2cc3c(CN(C)C)c(O)ccc3nc2-1.Cl [TOPOTECAN HYDROCHLORIDE],17.31%,1.75%,-3.31%
COC(=O)C1=C(C)NC(C)=C(C(=O)O[C@@H]2CCCN(Cc3ccccc3)C2)[C@@H]1c1cccc([N+](=O)[O-])c1.Cl,-2.17%,3.91%,-18.39%
Cl.Cn1c(NCCN(CCO)CCCc2ccc([N+](=O)[O-])cc2)cc(=O)n(C)c1=O,3.03%,4.73%,-1.07%
CN1CC(=O)N2[C@H](c3ccc4c(c3)OCO4)c3[nH]c4ccccc4c3C[C@@H]2C1=O,2.98%,-1.32%,-3.58%
CCCC(CCC)C(=O)O [VALPROIC ACID],1.95%,5.05%,-4.42%
CC(N)(Cc1ccc(O)c(O)c1)C(=O)O (stereo not drawn) [METHYLDOPA (RACEMIC)],2.57%,3.32%,7.73%
COc1cc([C@@H]2c3cc4c(cc3[C@@H](O[C@@H]3O[C@@H]5CO[C@@H](C)O[C@H]5[C@H](O)[C@H]3O)[C@H]3COC(=O)[C@H]23)OCO4)cc(OC)c1O [ETOPOSIDE],4.81%,0.59%,-6.14%
COc1cc2nc(N(C)CCCNC(=O)C3CCCO3)nc(N)c2cc1OC (stereo unspecified) [ALFUZOSIN],-2.08%,-0.8%,-5.01%
COc1ccc2cc([C@H](C)C(=O)[O-])ccc2c1.[Na+] [NAPROXEN SODIUM],13.03%,9.05%,-1.8%
CNCC[C@H](Oc1cccc2ccccc12)c1cccs1.Cl [DULOXETINE HYDROCHLORIDE],5.49%,3.07%,-2.99%
Cl.O[C@@H](c1cc(C(F)(F)F)nc2c(C(F)(F)F)cccc12)[C@H]1CCCCN1,14.04%,5.35%,–
CC1=C(/C=C/C(C)=C/C=C/C(C)=C\C(=O)O)C(C)(C)CCC1 [ISOTRETINOIN],9.94%,1.42%,-2.4%
O=C(NCCN1CCOCC1)c1ccc(Cl)cc1 [MOCLOBEMIDE],9.06%,3.1%,-2.98%
O=C(O)c1cccnc1 [NIACIN],4.99%,2.72%,-3.83%
CC=CC(=O)N(CC)c1ccccc1C,0.87%,0.3%,-7.28%
Cl.OC(CCN1CCCC1)(c1ccccc1)C1CCCCC1 (stereo unspecified) [PROCYCLIDINE HYDROCHLORIDE],8.43%,4.68%,-10.03%
CC(C)OC(=O)CCC/C=C\C[C@@H]1[C@@H](CC[C@@H](O)CCc2ccccc2)[C@H](O)C[C@@H]1O [LATANOPROST],18.51%,0.35%,-2.04%
CCC(=C(c1ccccc1)c1ccc(OCCN(C)C)cc1)c1ccccc1,0.16%,5.96%,1.89%
CC(C)NCC(O)COc1ccc(CCOCC2CC2)cc1.Cl (stereo unspecified) [BETAXOLOL HYDROCHLORIDE],15.59%,2.88%,-9.53%
CCCCC(=O)O[C@H]1CC[C@H]2[C@@H]3CCc4cc(O)ccc4[C@H]3CC[C@]12C [ESTRADIOL VALERATE],8.52%,0.66%,2.38%
C=C[C@H]1CN2CC[C@H]1C[C@@H]2[C@@H](O)c1ccnc2ccc(OC)cc12 [QUINIDINE],12.62%,-0.46%,–
CC(C)NCC(O)COc1ccc(CC(N)=O)cc1 (stereo unspecified) [ATENOLOL],8.57%,3.26%,1.62%
CNC(=C[N+](=O)[O-])NCCSCc1csc(CN(C)C)n1 [NIZATIDINE],14.45%,0.73%,-0.19%
C=C1/C(=C\C=C2/CCC[C@]3(C)[C@@H]([C@H](C)CCCC(C)(C)O)CC[C@@H]23)C[C@@H](O)C[C@@H]1O [CALCITRIOL],21.35%,2.06%,-8.66%
